Results filed as inconclusive are left out. A number with no mark means an inactive call. The source made the active and inactive calls. Calls come from the whole dose curve; as a rule, active = well fitted curve in the direction sought with a large enough effect; inconclusive = small, poorly fitted or top-dose-only effect, or effect the other way, or another doubt; inactive = no such curve, though single readings can be large or run the other way.
The compounds below were run against Thyrotropin receptor (Homo sapiens) (UniProt P16473) (assay: qHTS Assay for Antagonists of the Thyroid Stimulating Hormone Receptor: SAR for Probe). Settings: HEK293-TSHR, TSH-stimulated cAMP HTRF, 2 h; series mostly up to 57.5 µM; activity change, negative = inhibition: at the top concentration.
From the text: TSH is an alpha/beta heterodimeric glycoprotein hormone secreted from the anterior pituitary gland which belongs to the glycoprotein hormone family. The actions of TSH are mediated by a seven-transmembrane receptor, which upon TSH binding couples preferentially to the G-alpha (s) protein (Gs), resulting in activation of adenylate cyclase and increase in cyclic adenosine 3', 5' monophosphate (cAMP). The TSH receptor (THSR) is mainly expressed in thyroid follicular cells and regulates their growth and function. This cell based assay was conducted on a TSHR transfected HEK 293 cell line, measuring cAMP stimulation using antibody-based Homogeneous Time Resolved Fluorescence (HTRF). Our goal is to identify small molecules that will inhibit (antagonize) the thyroid-stimulating hormone receptor (TSHR), a member of the 7 transmembrane-spanning receptor (7TMR) family of cell surface receptors. TSHR-mediated hyperthyroidism is important in thyroid pathology. The development of small molecule antagonists of TSHR may lead to therapeutic approaches for TSHR-mediated hyperthyroidism caused by constitutively activating mutations or stimulating auto-antibodies associated with Graves' disease. Graves' disease is the leading cause of hyperthyroidism and is caused by autoantibodies that stimulate TSHR (TsAbs) causing thyroid growth and unregulated overproduction of thyroid hormones and existing treatments have liabilities (agranulocytosis). In addition, TSHRs are known to be expressed in multiple extrathyroidal tissues including bone, brain, kidney, testis, fat and cells of the immune system but the role of the TSHR in these tissues is not clear. Therefore, TSHR antagonists/inverse agonists could be used as probes of extrathyroidal TSHR function. Finally, TSHR inverse agonists, which are a subclass of antagonists that inhibit agonist-independent (or basal or constitutive) TSHR signaling, could be used to inhibit TSH-independent signaling in patients with recurrent or metastatic thyroid cancer who are receiving thyroid hormone to suppress TSH. The present assay presents confirmation data for analogues of series of interest in the primary screening assay.
An anti cAMP antibody contains a fluorescent cryptate tag (excitation 337 nm; emission 620 nm) and the acceptor is cAMP-d2 (excitation 620 nm; emission 665 nm). When antibody and cAMP-d2 interact and are excited by a 337 nm light, a FRET occurs resulting in emission at 665 nm. The assay is competition between cAMP-d2 and cAMP (from the cell lysate). The homogeneous protocol allows for one step dispense after stimulation that is automation friendly. Step, Parameter, Value, Description 1, Cells, 3 uL, 2000 TSHR freshly harvested cells/well 1536 TC treated White solid bottom plate (Cells resuspended in 10 mM HEPES buffered HBSS and 70 uM RO 20-1724) 2, Compound, 23 nL, Libraries and controls 3, Compound, 1 uL, EC80 TSH (4 nM final) 4, Time, 2 hours, 37C 5, Reagent, 2 uL, cAMP antibody diluted 1:20 in lysis buffer 6, Time, 30 minutes, Room temperature 7, Detector, HTRF settings, Viewlux

Chain of Thyrotropin receptor (Homo sapiens) (P16473 whole entry, looked up): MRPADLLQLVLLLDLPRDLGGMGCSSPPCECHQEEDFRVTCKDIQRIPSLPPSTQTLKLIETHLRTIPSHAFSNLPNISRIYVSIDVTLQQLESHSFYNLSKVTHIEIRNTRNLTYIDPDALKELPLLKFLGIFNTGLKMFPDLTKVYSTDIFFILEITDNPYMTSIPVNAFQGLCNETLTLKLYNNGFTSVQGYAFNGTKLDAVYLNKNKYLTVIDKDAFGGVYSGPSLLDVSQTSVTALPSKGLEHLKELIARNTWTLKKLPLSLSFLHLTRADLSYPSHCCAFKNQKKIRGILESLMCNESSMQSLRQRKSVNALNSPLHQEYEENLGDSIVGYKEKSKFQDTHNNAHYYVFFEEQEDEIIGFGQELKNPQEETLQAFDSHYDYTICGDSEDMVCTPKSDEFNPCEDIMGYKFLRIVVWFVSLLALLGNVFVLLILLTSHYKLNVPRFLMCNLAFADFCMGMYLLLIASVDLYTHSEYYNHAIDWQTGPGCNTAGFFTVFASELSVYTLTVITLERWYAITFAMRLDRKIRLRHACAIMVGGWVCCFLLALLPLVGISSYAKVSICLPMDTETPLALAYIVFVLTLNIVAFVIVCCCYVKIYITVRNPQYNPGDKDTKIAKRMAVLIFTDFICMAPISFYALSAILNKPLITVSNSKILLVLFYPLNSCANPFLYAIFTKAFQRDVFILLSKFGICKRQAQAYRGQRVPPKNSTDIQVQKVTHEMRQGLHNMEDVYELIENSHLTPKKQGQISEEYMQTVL

Structure (SMILES)	activity change, negative = inhibition [%]	Potency
O=c1c2ccccc2nc(-c2ccccc2O)n1Cc1ccccc1	3.37	–
COc1ccc(-c2nc3ccccc3c(=O)n2Cc2ccco2)cc1COc1c(C)cccc1C	-1.63	–
COc1ccc(C2Nc3ccccc3C(=O)N2Cc2ccco2)cc1 (configuration not stated)	1.84	–
COc1ccc(C2Nc3ccccc3C(=O)N2Cc2ccc3c(c2)OCO3)cc1COc1c(C)cc(NC(C)=O)cc1C (configuration not stated)	-4.42	–
Cc1cccc(C)c1OCc1cccc(C2Nc3ccccc3C(=O)N2Cc2ccco2)c1 (configuration not stated)	–	32.6 µM (active)
COc1ccc(C2Nc3ccccc3C(=O)N2Cc2ccccc2)cc1COc1ccc(NC(=O)c2ccccc2)cc1 (configuration not stated)	1.27	–
COc1ccc(C2Nc3ccccc3C(=O)N2Cc2ccccc2)cc1COc1c(C)cccc1C (configuration not stated)	-8.19	–
